# Source: PubChem BioAssay
# “And” between values parts separate entries of the source, which are not always exact repeats. Identical values can stand only once. Values without a mark were called inactive. For some assays here: Measured potencies and affinities stand elsewhere. The source made the active and inactive calls. Unless noted, how the calls were made is not given here.
# How the values were obtained:
# [1] = antimalarial activity against Dd2 strain (AID 2302;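 active means growth inhibition above 50% at the single 2 µM test dose, taken to imply half-maximal potency below 2 µM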;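 further: 0% = DMSO untreated growth and 100% = chloroquine plus artemisinin killed control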); settings: P. falciparum Dd2 in RBCs, LDH growth readout, 72 h; at 2 µM; active compounds read high
# [2] = HepG2 cytotoxicity, primary screen, cytotoxicity control for P. falciparum antimalarial project, cell-based, ATP luminescence (AID 2303;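 active means inhibition above 50%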;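 further: 0% = DMSO wells and 100% = digitonin-killed cells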); settings: HepG2 viability, 24-48 h, at 10 µM, active compounds read high
# [3] = target: L-lactate dehydrogenase (Plasmodium falciparum (isolate CDC / Honduras)) (UniProt Q27743); test: PfLDH activity inhibition – cell lysate, 3D7 strain, counter-screen for P. falciparum growth inhibition project (AID 2304);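 further: 0% = vehicle and 100% = reference inhibitor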; settings: P. falciparum 3D7 crude extract, LDH APAD/NBT absorbance; at 2 µM; active compounds read high
# [4] = inhibition of 3D7 malaria parasite growth – strain 3D7 (AID 2306);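 further: 0% = DMSO wells and 100% = chloroquine plus artemisinin control wells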; settings: P. falciparum 3D7 erythrocytic growth, LDH absorbance, 72 h; at 2 µM; active compounds read high
# [5] = target: Calcium-dependent protein kinase 1 (Plasmodium falciparum (isolate 3D7)) (UniProt P62344); test: PfCDPK1 kinase inhibitors, biochemical, TCAMS library (AID 1159585; cut-off not given, nearly all actives have IC50 up to about 0.98 µM;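 further: inhibitors leave more ATP so luminescence rises with inhibition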); settings: recombinant PfCDPK1, Kinase-Glo ATP depletion luminescence
# [6] = target: Plasmodium falciparum protein kinase 6 (PK6, PF3D7_1337100) (UniProt Q8IDW1); test: PfPK6 kinase inhibitors, biochemical, TCAMS library (AID 1159586); settings: recombinant PfPK6, Kinase-Glo ATP depletion luminescence
# [7] = target: Protein kinase 7 (PK7), Plasmodium falciparum 3D7 (PF3D7_0213400) (UniProt Q7YTF7); test: inhibition of Plasmodium PK7 catalytic activity – biochemical, TCAMS antimalarial set, Kinase-Glo luminescence (AID 1159587); settings: recombinant PfPK7, Kinase-Glo ATP depletion luminescence
# [8] = target: Calcium-dependent protein kinase 4 (Plasmodium falciparum (isolate 3D7)) (UniProt Q8IBS5); test: PfCDPK4 kinase inhibitors, biochemical, TCAMS library (AID 1159588; cut-off not given, nearly all actives have IC50 up to about 0.91 µM); settings: recombinant PfCDPK4, Kinase-Glo ATP depletion luminescence
# Chain of Calcium-dependent protein kinase 4 (Plasmodium falciparum (isolate 3D7)) (Q8IBS5 whole entry, looked up): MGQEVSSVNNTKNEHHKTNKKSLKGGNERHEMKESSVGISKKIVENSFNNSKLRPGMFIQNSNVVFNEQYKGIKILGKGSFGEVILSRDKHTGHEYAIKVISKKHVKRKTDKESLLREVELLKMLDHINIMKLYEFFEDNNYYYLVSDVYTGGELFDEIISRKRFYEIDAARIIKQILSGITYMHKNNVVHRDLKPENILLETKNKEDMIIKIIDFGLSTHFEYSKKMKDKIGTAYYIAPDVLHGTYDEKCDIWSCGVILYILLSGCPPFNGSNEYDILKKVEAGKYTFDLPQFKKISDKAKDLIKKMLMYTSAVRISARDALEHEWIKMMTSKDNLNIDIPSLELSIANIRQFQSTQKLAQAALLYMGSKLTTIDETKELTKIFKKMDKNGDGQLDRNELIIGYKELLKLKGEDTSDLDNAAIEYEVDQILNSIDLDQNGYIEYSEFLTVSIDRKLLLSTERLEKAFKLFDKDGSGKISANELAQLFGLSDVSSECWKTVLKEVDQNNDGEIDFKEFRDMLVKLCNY
# Chain of Calcium-dependent protein kinase 1 (Plasmodium falciparum (isolate 3D7)) (P62344 whole entry, looked up): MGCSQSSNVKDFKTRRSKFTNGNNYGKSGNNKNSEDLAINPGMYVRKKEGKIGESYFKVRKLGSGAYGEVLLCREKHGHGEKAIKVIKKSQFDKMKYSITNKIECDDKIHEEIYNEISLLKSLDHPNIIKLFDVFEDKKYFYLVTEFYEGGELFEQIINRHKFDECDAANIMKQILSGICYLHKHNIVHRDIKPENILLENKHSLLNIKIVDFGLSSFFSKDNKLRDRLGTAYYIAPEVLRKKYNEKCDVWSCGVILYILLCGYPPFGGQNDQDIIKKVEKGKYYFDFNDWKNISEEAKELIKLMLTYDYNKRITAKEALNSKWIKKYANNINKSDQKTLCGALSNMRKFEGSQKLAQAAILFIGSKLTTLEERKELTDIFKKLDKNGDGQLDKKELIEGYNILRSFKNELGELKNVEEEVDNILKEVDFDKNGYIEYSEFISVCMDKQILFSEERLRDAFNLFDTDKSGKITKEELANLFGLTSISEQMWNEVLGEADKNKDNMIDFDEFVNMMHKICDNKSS
# Chain of Plasmodium falciparum protein kinase 6 (PK6, PF3D7_1337100) (Q8IDW1 1-305): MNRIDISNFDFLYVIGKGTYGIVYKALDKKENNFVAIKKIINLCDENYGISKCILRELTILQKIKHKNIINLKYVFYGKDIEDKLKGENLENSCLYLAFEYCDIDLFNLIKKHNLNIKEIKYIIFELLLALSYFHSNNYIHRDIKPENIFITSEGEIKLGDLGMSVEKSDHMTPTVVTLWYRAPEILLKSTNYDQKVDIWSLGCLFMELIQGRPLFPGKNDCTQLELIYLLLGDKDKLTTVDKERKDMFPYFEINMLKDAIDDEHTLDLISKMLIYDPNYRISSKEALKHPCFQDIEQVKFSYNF
# Chain of L-lactate dehydrogenase (Plasmodium falciparum (isolate CDC / Honduras)) (Q27743 whole entry, looked up): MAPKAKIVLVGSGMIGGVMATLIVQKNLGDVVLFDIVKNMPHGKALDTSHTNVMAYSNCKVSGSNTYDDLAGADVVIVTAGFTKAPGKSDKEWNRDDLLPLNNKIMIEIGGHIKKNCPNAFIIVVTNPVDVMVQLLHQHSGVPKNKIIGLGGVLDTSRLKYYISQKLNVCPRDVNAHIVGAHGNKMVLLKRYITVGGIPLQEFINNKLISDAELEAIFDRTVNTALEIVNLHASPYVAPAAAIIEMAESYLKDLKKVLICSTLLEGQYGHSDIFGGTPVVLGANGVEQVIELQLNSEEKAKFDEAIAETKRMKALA
# Chain of Protein kinase 7 (PK7), Plasmodium falciparum 3D7 (PF3D7_0213400) (Q7YTF7 1-343): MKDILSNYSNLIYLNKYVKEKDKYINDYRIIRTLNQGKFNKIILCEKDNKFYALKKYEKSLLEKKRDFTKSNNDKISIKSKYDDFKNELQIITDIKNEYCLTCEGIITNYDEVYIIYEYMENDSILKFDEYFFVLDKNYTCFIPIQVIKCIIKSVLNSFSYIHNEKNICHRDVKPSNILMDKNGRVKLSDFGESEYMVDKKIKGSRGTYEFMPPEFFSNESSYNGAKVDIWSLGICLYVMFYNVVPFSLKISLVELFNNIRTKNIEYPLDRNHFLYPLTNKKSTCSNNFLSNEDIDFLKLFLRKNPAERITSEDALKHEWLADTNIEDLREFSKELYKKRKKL
Compound,growth inhibition [1],inhibition [2],inhibition [3],growth inhibition [4],outcome [5],outcome [6],outcome [7],outcome [8]
O=C(/C=C/c1ccc(Cl)c(Cl)c1)Nc1cccc(CN2CCC(c3c[nH]c4ccccc34)CC2)c1,91% (active),15%,0%,99% (active),inactive,inactive,inactive,inactive
CC[C@H]1CN2CC[C@H]1C[C@@H]2[C@@H](O)c1cc(Cl)nc2ccc(OC)cc12,82% (active),-9%,-2%,98% (active),inactive,inactive,inactive,inactive
CC(Cc1ccc(OCCOc2ccccc2)cc1)NCC(O)c1cccc(Cl)c1 (stereo unspecified),99% (active),12%,1%,99% (active),inactive,inactive,inactive,inactive
COc1cccc(C(=O)C2CC2CN2CC=C(c3c(C)[nH]c4ccccc34)CC2)c1 (stereo unspecified),87% (active),13%,-8%,92% (active),inactive,inactive,inactive,inactive
Cc1cc(N(C)C2CCN(C)CC2)nc(Nc2ccc(Br)cc2)n1,92% (active),-5%,2%,100% (active),inactive,inactive,inactive,inactive
CC1(C)CCCN(C(=O)Cc2ccc3c(c2)CCCC3)C1CN1CC=CC1 (stereo unspecified),1%,-3%,-1%,98% (active),inactive,inactive,inactive,inactive
O=C(c1ccccc1)[C@H]1C[C@@H]1CN1CC=C(c2c[nH]c3ccccc23)CC1,73% (active),4%,-6%,95% (active),inactive,inactive,inactive,inactive
CC(C)c1ccc(C=CC(=O)NC2CCC(CN3CCC(c4c[nH]c5ccccc45)CC3)CC2)cc1 (stereo unspecified),85% (active),50% (active),-3%,101% (active),inactive,inactive,inactive,inactive
CC[C@H]1CN2CC[C@H]1C[C@H]2[C@H](O)c1cc(Cl)nc2ccc(OC)cc12,92% (active),0%,2%,101% (active),inactive,inactive,inactive,inactive
O=C(NC1CCC(CN2CCC(c3c[nH]c4ccccc34)CC2)CC1)c1csc(-c2cccc(Cl)c2Cl)n1 (stereo unspecified),41%,34%,-3%,99% (active),inactive,inactive,inactive,inactive
COc1ccc(C(=O)[C@H]2C[C@@H]2CN2CC=C(c3c[nH]c4ccc(OC)nc34)CC2)cc1,91% (active),8%,-3%,98% (active),inactive,inactive,inactive,inactive
CN(c1cc(NC(=O)c2cccs2)ccn1)C1CCN(Cc2cccc(C#N)c2)CC1,69% (active),59% (active),4%,90% (active),inactive,inactive,inactive,inactive
C/C=C1/CN2CC[C@H]1C[C@H]2[C@H](O)c1ccnc2ccc(OC)cc12,45%,-16%,0%,99% (active),inactive,inactive,inactive,inactive
COc1ccc(C[C@@H](C)NC[C@H](O)c2cccc(Cl)c2)cc1F,76% (active),2%,-2%,88% (active),inactive,inactive,inactive,inactive
Cc1ccccc1CNCC(O)c1cccc(C(F)(F)F)c1 (stereo unspecified),77% (active),5%,-4%,99% (active),inactive,inactive,inactive,inactive
O=C(/C=C/c1ccc(Cl)c(Cl)c1)NC[C@@H]1CCC[C@H](CN2CCC(c3c[nH]c4ccccc34)CC2)C1,43%,61% (active),-4%,98% (active),inactive,inactive,inactive,inactive
CN(C)CCCn1cc(C(=O)OC2C[C@H]3CC[C@@H](C2)N3C)c2cc(-c3ccccc3)ccc21 (stereo partly specified),96% (active),97% (active),0%,97% (active),inactive,inactive,inactive,inactive
COc1ccc(CC(C)NCC(O)c2cccc(Cl)c2)cc1C (stereo unspecified),78% (active),11%,-6%,89% (active),inactive,inactive,inactive,inactive
CC(Cc1ccc(NC(=O)[C@@H](C)NCCc2cccc(Cl)c2)cc1)NCCc1cccc(Cl)c1 (stereo partly specified),54% (active),99% (active),-1%,99% (active),inactive,inactive,inactive,inactive

Compound,growth inhibition [1],inhibition [2],inhibition [3],growth inhibition [4],outcome [5],outcome [6],outcome [7],outcome [8]
Cc1nc2ccccc2n1C1C[C@H]2CC[C@@H](C1)N2Cc1nccn1-c1ccccc1 (stereo partly specified),96% (active),0%,-4%,94% (active),inactive,inactive,inactive,inactive
N[C@@H](CCN1CCC(c2cccc(O)c2)CC1)Cc1ccc(F)c(F)c1,0%,25%,-3%,92% (active),inactive,inactive,inactive,inactive
COc1ccc2c(c1)[nH]c1c(C=Cc3ccccc3)nccc12,6%,19%,7%,91% (active),inactive,inactive,inactive,inactive
C/C=C1\CN2CC[C@H]1C[C@H]2[C@H](O)c1ccnc2ccc(O)cc12,-1%,-15%,-3%,98% (active),inactive,inactive,inactive,inactive
OC1(c2ccc(Cl)c(C(F)(F)F)c2)CCN(CCOC2c3ccccc3CSc3ccc(Cl)cc32)CC1 (stereo unspecified),58% (active),3%,6%,95% (active),inactive,inactive,inactive,inactive
Cc1cc(N(C)C2CCN(C)CC2)nc(Nc2ccc(Cl)cc2)n1,90% (active),15%,-6%,98% (active),inactive,inactive,inactive,inactive
CN1CCC(N(C)c2nccc(N3CCN(Cc4cncn4Cc4ccccc4)CC3)n2)CC1,100% (active),15%,3%,100% (active),inactive,inactive,inactive,inactive
N#Cc1c(Cl)cccc1Oc1ccc(S(=O)(=O)N2CCC(CN3CCC(c4c[nH]c5ccccc45)CC3)CC2)cc1,67% (active),36%,4%,100% (active),inactive,inactive,inactive,inactive
O=C1Nc2cccc3c2C1(CCCCCN1CC=C(c2c[nH]c4ccccc24)CC1)CCC3 (stereo unspecified),89% (active),2%,3%,94% (active),inactive,inactive,inactive,inactive
COC(=O)/C=C/c1ccc(C[C@@H](C)NC[C@H](O)c2cccc(C(F)(F)F)c2)cc1,93% (active),41%,-6%,97% (active),inactive,inactive,inactive,inactive
CC1=C(C(=O)NC2CCC(CN3CCC(c4c[nH]c5ccccc45)CC3)CC2)Cc2ccccc21 (stereo unspecified),24% and 15%,41% and 37%,6% and 7%,97% (active) and 99% (active),inactive,inactive,inactive,inactive
COc1ccc2nc(-c3ccc(F)cc3)cc([C@@H](O)[C@@H]3C[C@@H]4CCN3CC4C=NO)c2c1 (stereo partly specified),94% (active),14%,-2%,100% (active),inactive,inactive,inactive,inactive
CC[C@H]1CN2CC[C@@H]1C[C@H]2[C@H](O)c1ccnc2ccc(Cl)cc12,98% (active),-3%,2%,100% (active),inactive,inactive,inactive,inactive
OC(CNC1CCCCCC1)c1ccc(Cl)c(Cl)c1 (stereo unspecified),98% (active),-3%,-3%,99% (active),inactive,inactive,inactive,inactive
COC(C(=O)OCCC1CCCN1C)(c1ccccc1)c1ccccc1 (stereo unspecified),9%,6%,2%,98% (active),inactive,inactive,inactive,inactive
COC(=O)/C=C/c1ccc(CC(C)NCC(O)c2cccc(Br)c2)cc1 (stereo unspecified),93% (active),2%,5%,97% (active),inactive,inactive,inactive,inactive
NC(=NCCCCCCN=C(N)/N=C(\N)c1ccc(Cl)cc1)/N=C(\N)c1ccc(Cl)cc1,99% (active),10%,-9%,98% (active),inactive,inactive,inactive,inactive
CC[C@H]1CN2CC[C@@H]1C[C@H]2[C@H](O)c1cc(N2CCC(O)(c3ccc(Cl)cc3)CC2)nc2ccc(OC)cc12,98% (active),21%,-8%,101% (active),inactive,inactive,inactive,inactive
